# PubChem BioAssay (NCATS)
# Records with an inconclusive call do not appear. Where a call stands in place of a potency, no number is given. Activity calls are given as the source filed them. Unless noted, calls follow the shape of the full dose curve.
# Assays:
# [1] = Primary qHTS for Huh7 cytotoxicity: counterscreen for inhibitors of MERS-S pseudotyped particle cell entry (AID 1479147); details: outcome: dose series up to 57.1 µM unless noted
# [2] = Primary qHTS for inhibitors of MERS-S pseudo-typed particle cell entry (AID 1479149); details: outcome: dose series up to 57.1 µM unless noted; also: nearly all actives have a fitted effect of over 60% in size
# [3] = Primary qHTS for Vero E6 cytotoxicity: counterscreen for inhibitors of SARS-S pseudo-typed particle cell entry (AID 1479150); details: outcome: dose series up to 57.1 µM unless noted
# [4] = Cytotoxicity counterscreen for inhibitors of SARS-CoV-2 cell entry (AID 1645845); details: outcome: dose series up to 57.1 µM unless noted; also: nearly all actives have a fitted effect of over 50% in size
# Outline: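 Expi293F/hACE2 cells seeded overnight; cpd pin-transferred in DMSO, 1 h preincubation, + media, 48 h 37 C 5% CO2; ATPLite 1step luminescence; normalized to cells and no cells.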
# [5] = Primary qHTS to identify inhibitors of SARS-CoV-2 cell entry (AID 1645846); details: SARS-CoV-2 pseudovirus cell entry assay, luminescence; activity change, negative = inhibition: at 57.1 µM (top of the series) unless noted; also: nearly all actives have a fitted effect of over 45% in size; also: potency is read from the fitted curve at half-maximal effect
# Outline: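 HEK293-ACE2 (Expi293F, stable hACE2), 1500 cells/well, o/n 37C; cpd 23 nL pin, 1 h; MLV-PP w/ SARS-CoV-2-S (Wuhan-Hu-1, Δ19 C-term); 48 h 37C; Bright-Glo luminescence; normalized vs S-PP and bald PP.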
# [6] = KB-8-5-11 P-gp reporter qHTS against the NCATS DSHEA and TCM libraries (AID 1919977; active = well fitted curve in the direction sought with a large enough effect; an effect the other way counts as inactive or inconclusive)
# Outline: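 CellTiter-Glo luminescence after ~72 h exposure at 37C gave viability of KB-8-5-11 cells, the P-gp-overexpressing subline. Substances were titrated; colchicine was omitted from assay medium.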
# [7] = target: Glutathione peroxidase 1 (Homo sapiens) (UniProt P07203); test: Primary qHTS Assay for Inhibitors of Recombinant Selenoprotein Glutathione Peroxidase 1 (GPX1) (AID 1845191; active = well fitted curve in the direction sought with a large enough effect; an effect the other way counts as inactive or inconclusive; also: nearly all actives have a fitted effect of over 65% in size)
# Outline: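 Recombinant GPX1 (10 nM final) was preincubated with compound for 30 min at room temperature, then reacted with 1 mM GSH, 0.5 mM CHP, 0.5 mM NADPH and 100 nM glutathione reductase; NADPH fluorescence (340/450 nm) was read at 0 and 15 min.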
# Glutathione peroxidase 1 (Homo sapiens), sequence (P07203 whole entry, looked up): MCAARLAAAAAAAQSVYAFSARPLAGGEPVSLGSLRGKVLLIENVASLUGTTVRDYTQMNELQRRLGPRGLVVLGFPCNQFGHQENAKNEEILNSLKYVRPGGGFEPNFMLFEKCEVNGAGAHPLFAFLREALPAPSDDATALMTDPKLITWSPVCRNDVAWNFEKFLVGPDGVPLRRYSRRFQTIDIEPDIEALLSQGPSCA
compound,measurement,setting,value
Cc1cc(CC(C)C[Si](C)(O[Si](C)(C)C)O[Si](C)(C)C)c(O)c(-n2nc3ccccc3n2)c1 (configuration not stated),Potency,[1],inactive
same,Potency,[2],inactive
same,Potency,[3],inactive
same,Potency,[4],inactive
same,"activity change, negative = inhibition",[5],-21.7% [at 19 µM]
CN1C2CC[C@@H]1CC(OC(=O)[C@H](CO)c1ccccc1)C2 (some centres not stated),Potency,[1],inactive
same,Potency,[2],inactive
same,Potency,[3],inactive
same,Potency,[4],inactive
same,"activity change, negative = inhibition",[5],-26.3%
CC1(C)S[C@@H]2[C@H](NC(=O)[C@H](NC(=O)N3CCN(S(C)(=O)=O)C3=O)c3ccccc3)C(=O)N2[C@H]1C(=O)O,Potency,[1],inactive
same,Potency,[2],inactive
same,Potency,[3],inactive
same,Potency,[4],inactive
same,"activity change, negative = inhibition",[5],-10%
O=C1N=C(N2CCOCC2)CN1c1ccc(Cl)cc1,Potency,[1],inactive
same,Potency,[2],inactive
same,Potency,[3],inactive
same,Potency,[4],inactive
same,"activity change, negative = inhibition",[5],-29.2%
NS(=O)(=O)c1cc2c(cc1Cl)NC(Cc1ccccc1)NS2(=O)=O (configuration not stated),Potency,[1],inactive
same,Potency,[2],inactive
same,Potency,[3],inactive
same,Potency,[4],inactive
same,"activity change, negative = inhibition",[5],-16.2%
CCCC1CC(C(=O)NC(C(C)Cl)C2OC(SC)C(OP(=O)(O)O)C(O)C2O)N(C)C1 (configuration not stated),Potency,[1],inactive
same,Potency,[2],inactive
same,Potency,[3],inactive
same,Potency,[4],inactive
same,"activity change, negative = inhibition",[5],-28.7% [at 27.1 µM]
O=C1CCC(=O)N1CO,Potency,[1],inactive
same,Potency,[2],inactive
same,Potency,[3],inactive
same,Potency,[4],inactive
same,Potency,[5],inactive
CCCCCCO[C@@H](C)c1cccc(-c2csc(NC(=O)c3cc(Cl)c(/C=C(\C)C(=O)O)c(Cl)c3)n2)c1OC,Potency,[1],inactive
same,Potency,[2],inactive
same,Potency,[3],inactive
same,Potency,[4],inactive
same,"activity change, negative = inhibition",[5],-33.5%
CCCCC(C)(O)CC=C[C@H]1[C@H](O)CC(=O)[C@H]1CCCCCCC(=O)OC (some centres not stated),Potency,[1],inactive
same,Potency,[2],inactive
same,Potency,[3],inactive
same,Potency,[4],inactive
same,Potency,[5],inactive
Cc1ccc([C@@H]2O[C@H](CO)[C@@H](O)[C@H](O)[C@H]2O)cc1Cc1ccc(-c2ccc(F)cc2)s1,Potency,[1],inactive
same,Potency,[2],inactive
same,Potency,[3],inactive
same,Potency,[4],inactive
same,Potency,[5],17.8 µM (active)
CCN(CC)CCOc1ccc2nc(N(C)C)sc2c1,Potency,[1],inactive
same,Potency,[2],inactive
same,Potency,[3],inactive
same,Potency,[4],inactive
same,"activity change, negative = inhibition",[5],-8.36% [at 114 µM]
C/C(=C(/CCO)SSCC1CCCO1)N(C=O)Cc1cnc(C)nc1N (configuration not stated),Potency,[1],inactive
same,Potency,[2],inactive
same,Potency,[3],inactive
same,Potency,[4],inactive
same,"activity change, negative = inhibition",[5],-21.7%
CCC[C@@H]1C[C@@H](C(=O)N[C@@H](C2O[C@H](SC)[C@H](O)[C@@H](O)[C@H]2O)[C@H](C)Cl)N(C)C1 (some centres not stated),Potency,[1],inactive
same,Potency,[2],inactive
same,Potency,[3],inactive
same,Potency,[4],inactive
same,Potency,[5],inactive
CCCOc1cc(N)ccc1C(=O)OCCN(CC)CC,Potency,[1],inactive
same,Potency,[2],inactive
same,Potency,[3],inactive
same,Potency,[4],inactive
same,"activity change, negative = inhibition",[5],-10.9%
CC1=C(C(=O)O)N2C(=O)[C@@H](NC(=O)[C@H](N)C3=CCC=CC3)[C@@H]2SC1,Potency,[1],inactive
same,Potency,[2],inactive
same,Potency,[3],inactive
same,Potency,[4],inactive
same,"activity change, negative = inhibition",[5],-32.9%
CC#CCC(C)[C@H](O)/C=C/[C@@H]1[C@H]2c3cccc(CCCC(=O)O)c3O[C@H]2C[C@H]1O (some centres not stated),Potency,[1],inactive
same,Potency,[2],inactive
same,Potency,[3],inactive
same,Potency,[4],inactive
same,"activity change, negative = inhibition",[5],-5.27%
CO/N=C(/C(=O)N[C@@H]1C(=O)N2C(C(=O)O)=C(CSC(=O)c3ccco3)CS[C@H]12)c1csc(N)n1,Potency,[1],inactive
same,Potency,[2],inactive
same,Potency,[3],inactive
same,Potency,[4],inactive
same,"activity change, negative = inhibition",[5],-26.3%
OCC=Cc1ccccc1,Potency,[1],inactive
same,Potency,[2],inactive
same,Potency,[3],inactive
same,Potency,[4],inactive
same,"activity change, negative = inhibition",[5],-22.7%
same,Potency,[6],inactive
CO/N=C(/C(=O)N[C@@H]1C(=O)N2C(C(=O)OC(C)OC(C)=O)=C(COC(N)=O)CS[C@H]12)c1ccco1 (some centres not stated),Potency,[1],inactive
same,Potency,[2],inactive
same,Potency,[3],inactive
same,Potency,[4],inactive
same,"activity change, negative = inhibition",[5],-14.5%
N=C1CCCN1Cc1[nH]c(=O)[nH]c(=O)c1Cl,Potency,[1],inactive
same,Potency,[2],inactive
same,Potency,[3],inactive
same,Potency,[4],inactive
same,"activity change, negative = inhibition",[5],-1.38%
FCOC(C(F)(F)F)C(F)(F)F,Potency,[1],inactive
same,Potency,[2],inactive
same,Potency,[3],inactive
same,Potency,[4],inactive
same,"activity change, negative = inhibition",[5],-16%
CC(C)(S)[C@H](N)C(=O)O,outcome,[1],inactive [at 5.34 µM]
same,outcome,[2],inactive [at 5.34 µM]
same,"activity change, negative = cytotoxicity",[3],0.739% [at 5.34 µM] (inactive)
same,outcome,[4],inactive [at 5.25 µM]
same,"activity change, negative = inhibition",[5],-28.5% [at 5.25 µM]
CC(C)OC(=O)[C@H](C)N[P@@](=O)(OC[C@H]1O[C@@H](n2ccc(=O)[nH]c2=O)[C@](C)(F)[C@@H]1O)Oc1ccccc1,Potency,[1],inactive
same,Potency,[2],inactive
same,Potency,[3],inactive
same,Potency,[4],inactive
same,"activity change, negative = inhibition",[5],-25.3%
O=C(O)c1cc2ccccc2c(Cc2c(O)c(C(=O)O)cc3ccccc23)c1O,Potency,[1],inactive
same,Potency,[2],inactive
same,Potency,[3],inactive
same,Potency,[4],inactive
same,Potency,[5],inactive
CN1CC(O)c2cc(N=NC(=N)N)c(O)cc21 (configuration not stated),Potency,[1],inactive
same,Potency,[2],inactive
same,Potency,[3],inactive
same,Potency,[4],inactive
same,"activity change, negative = inhibition",[5],-23.2%
CCCCCCCCCC(=O)OC1CC[C@H]2[C@@H]3CCC4=CC(=O)CC[C@@H]4[C@H]3CC[C@]12C (some centres not stated),Potency,[1],inactive
same,Potency,[2],inactive
same,Potency,[3],inactive
same,Potency,[4],inactive
same,"activity change, negative = inhibition",[5],0.678%
same,Potency,[7],inactive
OC[C@H]1O[C@H](O[C@H]2[C@H](O)[C@@H](O)[C@H](O)O[C@@H]2CO)[C@H](O)[C@@H](O)[C@@H]1O,Potency,[1],inactive
same,Potency,[2],inactive
same,Potency,[3],inactive
same,Potency,[4],inactive
same,"activity change, negative = inhibition",[5],-20.9%
